Laboratory results from PubChem BioAssay (EPA / NIEHS).
“And” between values parts separate entries of the source, which are not always exact repeats. Equal entries are not always repeated. A structure can be active in one record and inactive in another. The source made the active and inactive calls. Rule for the calls: active = hit-call score of the fitted dose curve at least 0.9, where 1 is the maximum; inactive = score below 0.9.

Experiment: BSK_LPS_SRB: Viability Assessment in the BioMAP Diversity Plus: LPS Assay (AID 2283079);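 note: measured one day after compound addition; fitted in both directions against DMSO so loss or gain of signal counts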
Conditions: primary human HUVEC with PBMC
Experimental: BSK_LPS is a cell-based, multiplexed-readout assay that uses umbilical vein endothelium and peripheral blood mononuclear cells, a human vascular primary cell co-culture, with measurements taken at 24 hours after chemical dosing in a 96-well plate.BSK_LPS_SRB is an assay component measured in the BSK_LPS assay. It measures 0.1% sulforhodamine related to cell death using Sulforhodamine staining technology.Data from the assay component BSK_LPS_SRB was analyzed into 1 assay endpoint. This assay endpoint, BSK_LPS_SRB, was analyzed with bidirectional fitting relative to DMSO as the negative control and baseline of activity. Using a type of viability reporter, gain or loss-of-signal activity can be used to understand changes in the signaling. Furthermore, this assay endpoint can be referred to as a primary readout, because this assay has produced multiple assay endpoints where this one serves a signaling function. To generalize the intended target to other relatable targets, this assay endpoint is annotated to the cell morphology intended target family, where the subfamily is cell conformation.
The levels of cell surface (or secreted, indicated by the prefix "s") biomarker endpoints were measured by ELISA. Overt cytotoxicity to cells in confluent adherent cultures (all systems other than the BT system) was assessed by measuring total protein levels using sulforhodamine B (SRB) staining in parallel cultures at the time of biomarker measurements, indicated as SRB endpoints. For proliferation assays for adherent cell types, individual cell types are cultured at sub-confluence and relative cell numbers quantified by SRB staining at time points optimized for each system (48 h: 3C and CASM3C systems; 72 h: BT and HDF3CGF systems; 96 h: SAg system). SRB was performed by staining cells with 0.1% SRB after fixation with 10% TCA and reading wells at 560 nm.Viability and proliferation of PBMC (T cells) was quantified by Alamar Blue reduction for the SAg and BT systems. For PBMC viability (referred to as PBMC Cytotoxicity within the assay endpoint names), cells were plated (75,000/well in a 96-well plate) and then chemical samples added for 1 h before addition of activators, SEB and TSST-1 (20 ng/mL final concentration each). Cells were incubated for 90 h. Then, Alamar Blue (20 uL/well) (Invitrogen, Cat DAL1100) was added for 6 h, and the plates were read with a fluorescence microplate reader at 546/580 nm (excitation/emission). For PBMC proliferation, cells were plated and activated as above but incubated for only 16 h prior to addition of Alamar Blue. Plates were read after 6 h.

Row | SMILES | outcome | AC50
1 | N#CC(Br)Br | inactive | –
2 | Cc1ccc(N=C=O)cc1N=C=O | inactive | –
3 | C1=Cc2cccc3cccc1c23 | inactive | –
4 | c1ccc(N=Nc2ccccc2)cc1 | inactive | –
5 | Cn1cc(-c2ccccc2)c(=O)c(-c2cccc(C(F)(F)F)c2)c1 | inactive | –
6 | CN(C)c1ccccc1 | inactive | –
7 | OCCOCCO | inactive | –
8 | ClC1=C(Cl)[C@]2(Cl)[C@H]3[C@H]([C@@H]4C=C[C@H]3C4)[C@@]1(Cl)C2(Cl)Cl | – | 30.5 µM (active)
9 | Nc1ccc(Cc2ccc(N)cc2)cc1 | inactive | –
10 | CCN(CC)N=O | inactive | –
11 | Nc1ccc([N+](=O)[O-])cc1 | inactive | –
12 | CCC12COCN1COC2 | inactive | –
13 | [Cl-].[Cl-].[Hg+2] | – | 20 µM (active)
14 | CCNS(=O)(=O)C(F)(F)C(F)(F)C(F)(F)C(F)(F)C(F)(F)C(F)(F)C(F)(F)C(F)(F)F | inactive | 44.2 µM (active) and 46 µM (active)
15 | Nc1cc(Cl)cc(C(=O)O)c1Cl | inactive | –
16 | COC(=O)c1ccccc1N | inactive | –
17 | COC(=O)Nc1nc2ccccc2[nH]1 | – | 10.5 µM (active)
18 | Clc1ccc(Cl)c(Cl)c1 | inactive | –
19 | O=C(Oc1ccc(Br)cc1)N1CCN2CCC1CC2 | inactive | –
20 | CCCCCCCCn1sccc1=O | – | 20.8 µM (active)

Row | SMILES | outcome | AC50
21 | CCCCOC(=O)c1ccccc1C(=O)OCc1ccccc1 | inactive | –
22 | CCCCC(CC)COC(=O)c1ccc(C(=O)OCC(CC)CCCC)c(C(=O)OCC(CC)CCCC)c1 (stereo not given) | inactive | –
23 | CN(C)[C@@H]1C(=O)C(C(N)=O)=C(O)[C@@]2(O)C(=O)C3=C(O)c4c(O)cccc4[C@@](C)(O)[C@H]3C[C@@H]12 | inactive | –
24 | c1ccc2c(c1)-c1cccc3cccc-2c13 | inactive | –
25 | CC(C)N(Cc1ccccc1)C(=O)C(C)(C)C | inactive | –
26 | O=C1CCCO1 | inactive | –
27 | CCCCCCCCCCCCCN1CC(C)OC(C)C1 (stereo not given) | inactive | –
28 | c1ccc(NNc2ccccc2)cc1 | inactive | –
29 | Oc1ccc2ccc3cccc4ccc1c2c34 | – | 32 µM (active)
30 | Cc1cccc(N)c1N | inactive | –
31 | C[C@]12C=CC3=C4CCC(=O)C=C4CC[C@H]3[C@@H]1CC[C@@H]2O | inactive | –
32 | CC(C)(C)C(O)(CCc1ccc(Cl)cc1)Cn1cncn1 (stereo not given) | inactive | –
33 | CC(C)(O)c1cnn2c(-c3ccc(F)c(-c4c(F)cccc4C#N)c3)cnc2n1 | inactive | –
34 | Nc1ccc(N=Nc2ccccc2)cc1 | inactive | –
35 | CCOC(=O)[C@]1(c2ccccc2)Oc2ccccc2[C@@H]1N | inactive | –
36 | N#CC(Br)(Br)C(N)=O | inactive | –
37 | OCCCBr | inactive | –
38 | O=C(Nc1ccccc1)c1ccccc1I | inactive | –
39 | Cc1ccc(N)c(N)c1 | inactive | –
